Here are results for 13 molecules from paper PMC12864922, “TDP-43 directly inhibits mRNA accumulation in neurites through modulation of mRNA stability”.

Sequences and labels used below:
B1: ENSMUSG00000042529.105|Kcnj12 (ssRNA)
RNA: GGGAGUUCUACAGUCCGACGAUCGCUUCGAUAUCCGCAUGCUAAGGUCUGUUUUCUCCCUCACGUGGGCCAGGGCCUUAAGCGAGUUGUCAUGCUUAAGGAUGAAUCAGGCUGCUUGUGACCAUGUUAACGAUUCUAAUAAAGUGUCUGGAUGUCUCUUGGGGGUGGGGCCCACUAGGGUGAAUCUGGCUUGCUCUUCUGUUUGAUGUUGUUGUACCUCAGCUGCCUCAGGGCUGGGUUUAGACACCCCUUCCCCCACCCCCACUCCGUACUCCCUGUUGUGCUUCCCUUCCUAUUUAGUCCCCUCUUGCGGUCGCACUAGUGUGGAAUUCUCGGGUGUCAAGG
B2: ENSMUSG00000090935.77|Synj2bp (ssRNA)
RNA: GGGAGUUCUACAGUCCGACGAUCGCUUCGAUAUCCGCAUGCUACUUUGUCAGCAUAGGCAGGAGUCCUUUAGGAUUUCUGCCUAUCAGUAAAAGAAGUAUGUAACCCAAGUUCUACCUUCAGUGGAUUAAAGUUUCAUUAAGUGAAAAUGGAAAGAAAGUAGAAUUACUUGGUAAGAGGCCAAAUGAGGAUACAGAGGCUGAAGAAGAUUGAAAGGAGCUAGUGUAAACAAACAAACAAACAAACAAACAAAAAACCAAACCCCAAAACAAAAACAAAAACAAAACAAAAUUGGAGAAAGCAGCUCUUGCGGUCGCACUAGUGUGGAAUUCUCGGGUGUCAAGG
B3: ENSMUSG00000090935.604|Synj2bp|54:59 (ssRNA)
RNA: GGGAGUUCUACAGUCCGACGAUCGCUUCGAUAUCCGCAUGCUACUAAUAGACACUGUUUGCUUCAGUUGUUUUUGUUUCCUUUUCCUACAGUUUUCACACACGGUGAUUUCAUUUAAUUAAUUGGACAGUCUAGCCACAGGCAACAAAUAGAAAUAGUAUUUGUAAUUAUAGUCUAUGCCAGGGACUGUCUUAAACUGAUUAGUAACACUAUGACUUACCCUGAGAUCUAAGUAUUGCUAUAAAGAGACUGAAGAGGAGAGAAUAAAGUAUUUUCCUAGGACUACAUAGUUGGUAAAAGAGAACUCUUGCGGUCGCACUAGUGUGGAAUUCUCGGGUGUCAAGG
B4: ENSMUSG00000035279.10|Ssc5d|99:105 (ssRNA)
RNA: GGGAGUUCUACAGUCCGACGAUCGCUUCGAUAUCCGCAUGCUAAUGCCUUCAAACCACCCAGAAGCCAGACCUUACACUCAGCUUCAGACCACCUCACUCAAGGGCCAACCCCUAAUCACAACCCAGAUCCUUUUGGGCCAACACACACCCCAUUACCACCAGUAAGGGUCAUGGCUUGUGAGCCACCUGCCUUGGUGGAGCUGGUAGGUGCUGUGAGGGAGGUGGGUGACCAGCUGCAGAGACUGACCUGGGUCCUGGAGCAGGACCGGCAGGAGCGCCAAGUCCUGGCACUGGGCCUAGCCCUCUUGCGGUCGCACUAGUGUGGAAUUCUCGGGUGUCAAGG
B5: ENSMUSG00000031028.241|Tub (ssRNA)
RNA: GGGAGUUCUACAGUCCGACGAUCGCUUCGAUAUCCGCAUGCUAGGUUCUGGGGCUGGGCUUGGACACGCCCUCCAUUGGGAUGGCACCACUCAUCUGGUGGGCUUGGGAACUCCAAGCUCUUGCCUGUGUGCCAUCUGUGAGAAGCUUCUUGGAGCUGAGACACCAGAGGGAAGCAAAGAGCAUUUAGACAUUGCUUUUUGCUUUGAAAUAGAUAUGUUUGGAAACGCUAAGUAGAAGUUUAAAAAGUAGAGUCAUGUAGAGUCAUGCUUUGAAUAUGUGGGUCAUGCUUUAGAUAUGAAGAGCUCUUGCGGUCGCACUAGUGUGGAAUUCUCGGGUGUCAAGG
B6: ENSMUSG00000061578.211|Ksr2 (ssRNA)
RNA: GGGAGUUCUACAGUCCGACGAUCGCUUCGAUAUCCGCAUGCUAUGACACAAGAGGCAAAGCUGUCCCUAAGCAGAGAAUUAGCAGGGUUAGCCAGACAGCAAAAUCCAUGUAAACAUACAAAACCACCCCCCCUUUUUGAGUGGCCCUAUUGGAUGUACACACUAGGACCAAGCACGGGUCCAAAGCAGGAAGACUGAUUGACAGUAGUCACACUUCUAGAGAGAUGUACCCCAUGACACUUUCAAGUCUUUUCAGAACCUUCUCACCCCUUUGCAAAGCUCUUGCCGUCUGCACCCGGGACCCUCUUGCGGUCGCACUAGUGUGGAAUUCUCGGGUGUCAAGG
B7: ENSMUSG00000090935.117|Synj2bp (ssRNA)
RNA: GGGAGUUCUACAGUCCGACGAUCGCUUCGAUAUCCGCAUGCUAUUUGCCCUCACCAUGGUAGCAGUUUGGGCCUUCGUGAGAUACCGAAAGCAGCUUUGAAAUGCUUGCUGUCUUCCAGUGUGUCCAAUGAACUCUCUCUCUCACUCACCAUCUCUGACAUCCUCCCAUAUUCUUUCUCCUCCACAUAGCCAAUACAAGAUUUAAAGUGACUGCUUAUCACCCAAAACCCUGCUAUUCAAAAUCUCCUAUUCUAAUGGAAGAGUACAGGGGUUAUUUGAAGAAAAGCUGUGGUGGUGUGUGUGCUCUUGCGGUCGCACUAGUGUGGAAUUCUCGGGUGUCAAGG
B8: ENSMUSG00000061578.735|Ksr2 (ssRNA)
RNA: GGGAGUUCUACAGUCCGACGAUCGCUUCGAUAUCCGCAUGCUAUGUAUCAAGACCUUGGAGUUGUCUAAGGCUGUGGGUUUUAAAUACCUGCUGCAGGCCUCCCAUCUCUGGCUCUUUGUUUCCACUCUGGCCCAAGUUUGAGUCUCCAUAUGGGCCCUUCCUGUCCUCAUGCCCUGCCUGUCUUCAUUCCACCCAUCCACCCUCCUAAGGAUUGGUCUUGUUCCGAGAGUGAUCCUGGUAACGCCAAGCCUCCCUCUGCCCCUGUGUUGGCUUCUGUGACGGACUACCACACACCAAGAGGUCUCUUGCGGUCGCACUAGUGUGGAAUUCUCGGGUGUCAAGG
B9: ENSMUSG00000029028.148|Lrrc47 (ssRNA)
RNA: GGGAGUUCUACAGUCCGACGAUCGCUUCGAUAUCCGCAUGCUAUUGAGAACAUCAUGUUGUGAGUGUAAUCUUCUUAGAGCUUGUUUCCAGGCACCGUGCUGCCGCCAUGCUCCCAGGGCAGCAUCUGCCUUCCACGGCUGUGCUUGGAACUGUAGUGCUGGUCGUUGUUGGCACAUCUGCGCCUUGGCCAAGGAAGUUAUCUAUGUCCGUGUAGUCCUUUGUAGUCAGACAGAUGCUUCGUGGACUGUGCCUCACACAUGGCCCUGCAGGCUCCAUGUCAGCGUGUCCCACUAUUCAUGUCCCUCUUGCGGUCGCACUAGUGUGGAAUUCUCGGGUGUCAAGG
B10: ENSMUSG00000004113.103|Cacna1b (ssRNA)
RNA: GGGAGUUCUACAGUCCGACGAUCGCUUCGAUAUCCGCAUGCUAAUCCUAAGCAGGAGGUAGCUGAGUUGAGAUGGACCCAGCAAAUCCAAAUCCUAUGUCAUGGCCUCCAGCAUCCAGGGUGGGUCCUUGGGACUUUUCUUAGGAGGGACUUUCUGAGCCUCGUGGAGAGUGUGGUUUGUCCAAAUGUGUGGCAUGGGAGAUAGGGUACCCCUGAAAGCAAGGAAAGGAGCCCAGCUGUGGCCUGGUAGCACCUGCCGGCACCAGUGAUCUCACGUCUCUUGUGGUCUUGGAGUCAAAUAGCACUCUUGCGGUCGCACUAGUGUGGAAUUCUCGGGUGUCAAGG
B11: ENSMUSG00000061578.1429|Ksr2|169:173 (ssRNA)
RNA: GGGAGUUCUACAGUCCGACGAUCGCUUCGAUAUCCGCAUGCUAAGAUCUGUCUUGCUCUCUGUCUCUCUCACUCAUUGCCAACAUGUUGCUGGGAAAGAAUAUUUGAUUUAGAUGCCAAUCAGGAAGGCAAGUAGGAUGGAUGGAUGAGUGAGUGGAUAGGUAGGUAUAUAAAUGGAUGGAUGGGUGAUGGAUGGGUAAAUGAAUGGAUAGCAUACUGAAUGAAUGGAUGAUGGAUGAAUGGAUGGGUAGGUGGGUAGAUAGGUAUAUGAAUGAAUGGAUGAAUGGAUGGGUGAAUGGAUGGACUCUUGCGGUCGCACUAGUGUGGAAUUCUCGGGUGUCAAGG
B12: ENSMUSG00000035279.28|Ssc5d (ssRNA)
RNA: GGGAGUUCUACAGUCCGACGAUCGCUUCGAUAUCCGCAUGCUACAUUACCACCAGUAAGGGUCAUGGCUUGUGAGCCACCUGCCUUGGUGGAGCUGGUAGGUGCUGUGAGGGAGGUGGGUGACCAGCUGCAGAGACUGACCUGGGUCCUGGAGCAGGACCGGCAGGAGCGCCAAGUCCUGGCACUGGGCCUAGCCCAGUUGGUAGAGGCUGCUCAGGGGUUGGGGCAGCUGAGUGAGACUGUAAAGAGGCUAGCAGAGGUGGCCUGGCCCCCCAGCACUCCUGUGCCCAUGACCACCACCACACUCUUGCGGUCGCACUAGUGUGGAAUUCUCGGGUGUCAAGG
B13: ENSMUSG00000031028.488|Tub|93:99;130:136 (ssRNA)
RNA: GGGAGUUCUACAGUCCGACGAUCGCUUCGAUAUCCGCAUGCUAAGGAGGAGCUGAGAUGUGCACCCUUUUAAAUGAACAUGGGGUGGUGAUGGUGCCUUAACAAUCUUGACACUAAGGUGAAGCAAGCAAGUAAGCACACACCCUCUGGGAAGACAGGAGUCGGAAGCCAAGCACACACGCAACAGUCUGGAAGAGAGCUUUUGGUAAUCAUACCGUCUUCAGUGACAAGGCAACAAUGCUGUAAAGUGGGUUUGUUUGGUUUUGUUUUUUCUUUCUCUUUUAUGGAAAUGGCAGGUCUAUUUCUCUUGCGGUCGCACUAGUGUGGAAUUCUCGGGUGUCAAGG

Whole data set: some 9,900 sequences, median “r (bound/input frequency ratio)” near 0.7, cut for the highest 2% near 6.5. Only a selection was taken, and the highest values are over-represented in it overall.

Sequence of TDP-43 (Q13148 whole entry): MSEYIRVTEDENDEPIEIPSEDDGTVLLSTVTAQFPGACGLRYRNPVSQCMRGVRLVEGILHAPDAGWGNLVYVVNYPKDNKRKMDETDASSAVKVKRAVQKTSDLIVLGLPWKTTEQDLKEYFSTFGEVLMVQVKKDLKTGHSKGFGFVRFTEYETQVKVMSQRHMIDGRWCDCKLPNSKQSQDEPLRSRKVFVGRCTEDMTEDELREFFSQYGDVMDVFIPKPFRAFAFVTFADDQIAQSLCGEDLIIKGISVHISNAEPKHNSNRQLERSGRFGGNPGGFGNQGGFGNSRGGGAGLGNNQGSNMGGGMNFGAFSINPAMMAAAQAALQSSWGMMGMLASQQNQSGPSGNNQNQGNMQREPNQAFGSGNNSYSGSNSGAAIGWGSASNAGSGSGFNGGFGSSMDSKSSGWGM

The test deals with TDP-43 (Homo sapiens, UniProt Q13148 1-414). The test is described as follows: RNA Bind-n-Seq with designed 260-mer pool; 25 mM Tris-HCl, 150 mM KCl, 3 mM MgCl2, BSA (printed 500 mg/mL), 20 units/mL SUPERase IN; pH not stated; 500 nM RNA pool, 1 h, 4 C; TDP-43 5, 50, 500 nM; high values mean tight binding. The settings on record: protein: recombinant; tags: SBP (GST cleaved off with PreScission; pGEX-GST-SBP). The method in brief:
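Recombinant SBP-tagged TDP-43 at 5, 50 or 500 nM was captured on streptavidin beads, then incubated 1 h at 4 °C with 500 nM of an in vitro-transcribed 260-nt 3′ UTR oligo pool in 25 mM Tris-HCl, 150 mM KCl, 3 mM MgCl2, BSA and SUPERase IN. Bound RNA was washed, eluted with biotin, reverse transcribed, PCR-amplified and sequenced. Binding is R, each oligo's mapped-read-normalized abundance in the bound sample divided by its abundance in input. Duplicates used two independent protein batches.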
As to B1, the binding signal was 3.16 R (bound/input frequency ratio).

With B2, the binding signal was 0.858 R (bound/input frequency ratio).

Regarding B3, the binding signal was 0.0675 R (bound/input frequency ratio).

For the molecule B4, the binding signal is 1.24 R (bound/input frequency ratio).

On to B5, for which the binding signal is 0.949 R (bound/input frequency ratio).

As to B6, the binding signal was 0.667 R (bound/input frequency ratio).

Take B7: the binding signal is 1.43 R (bound/input frequency ratio).

Turning to B8, the binding signal was 1.36 R (bound/input frequency ratio).

As for B9, the binding signal is 1.13 R (bound/input frequency ratio).

With B10, the binding signal was 1.15 R (bound/input frequency ratio).

With B11, the binding signal was 5.89 R (bound/input frequency ratio).

Take B12: the binding signal was 0.915 R (bound/input frequency ratio).

Regarding B13, the binding signal is 0.906 R (bound/input frequency ratio).
